# In the antibiotic and cytotoxicity screens of Wong et al. (2023):
# Among all 39,000 compounds or so, about 3,300 (8.5%) were called active. The sample holds actives, similar compounds and a random draw of the others, so the mix is not that of the screen.
# Test system: HepG2
# Test: cytotoxicity call (relative viability < 0.9)
# Conditions: 10 µM
row,Compound,cytotoxicity call
1,Cc1noc(C)c1S(=O)(=O)Nc1ccc2c(c1)C(=O)N([C@@H](C)CO)C[C@H](C)[C@@H](CN(C)Cc1ccc(C(=O)Nc3ccccc3N)cc1)OCCCC[C@@H](C)O2,inactive
2,C[C@H]1CCCCO[C@H](CN(C)C(=O)Nc2cccc3ccccc23)[C@@H](C)CN([C@@H](C)CO)C(=O)c2cc(NS(=O)(=O)c3cccs3)ccc2O1,active
3,CCOC(=O)c1cc2c(c(-c3cccc(Br)c3)n1)[C@@H](CCO[Si](C)(C)C(C)(C)C)N([S@](=O)C(C)(C)C)C2,inactive
4,C[C@@H]1CN([C@H](C)CO)C(=O)c2cc(NC(=O)Cc3ccccc3)ccc2O[C@@H](C)CCCCO[C@@H]1CN(C)Cc1ccc2c(c1)OCO2,inactive
5,C=CCN1C(=O)[C@]2(O[C@H](CCn3cc([C@H](O)c4ccccc4)nn3)[C@@H]([Si](C)(C)c3ccc(OC)cc3)[C@@H]2C)c2cc(N3C(=O)c4cccc5cccc3c45)ccc21,inactive
6,Cc1noc(C)c1S(=O)(=O)N(C)C[C@H]1Oc2ccc(NS(C)(=O)=O)cc2C(=O)N([C@@H](C)CO)C[C@H]1C,inactive
7,C[C@@H]1CN([C@@H](C)CO)C(=O)c2cc(NC(=O)Nc3ccc4c(c3)OCO4)ccc2O[C@H]1CN(C)C(=O)Nc1cccc2ccccc12,inactive
8,CC(C)N1C[C@H](C)[C@@H](CN(C)Cc2ccc(Oc3ccccc3)cc2)Oc2c(C(=O)Nc3ccncc3)cccc2C1=O,inactive
9,C[C@@H]1CN([C@@H](C)CO)C(=O)Cc2cc(NC(=O)Cc3cn(C)c4ccccc34)ccc2O[C@H]1CN(C)Cc1ccc(C(F)(F)F)cc1,active
10,C[C@@H]1CN([C@@H](C)CO)C(=O)c2cccc(NC(=O)Nc3ccc4c(c3)OCO4)c2O[C@H]1CN(C)S(=O)(=O)c1cn(C)cn1,inactive
11,COc1ccc2c3c([nH]c2c1)[C@@H](CO)N(C[C@]13CCN(CC1)Cc1ccccc1)C(=O)CN1CCOCC1,inactive
12,COc1ccc(C#Cc2ccc([C@H]3[C@H](CO)N4CCCCN(S(=O)(=O)c5cn(C)cn5)C[C@@H]34)cc2)cc1,inactive
13,C[C@H]1CCCCO[C@@H](CN(C)CC2CCCCC2)[C@@H](C)CN([C@@H](C)CO)C(=O)c2cc(NC(=O)C3CCCCC3)ccc2O1,inactive
14,Nc1ncn([C@@H]2O[C@H](CO)[C@@H](O)[C@H]2O)c(=O)n1,active
15,C[C@H]1CN([C@@H](C)CO)S(=O)(=O)c2ccc(C#CC3CCCC3)cc2O[C@@H]1CN(C)C(=O)Cc1ccncc1,inactive
16,COc1ccc(S(=O)(=O)Nc2ccc3c(c2)C(=O)N(C)C[C@@H](OC)[C@H](C)CN(C(=O)NC(C)C)[C@H](C)CO3)cc1,inactive
17,O=C1/C(=C/c2cn(-c3ccccc3)nc2-c2ccc(OCc3ccccc3)cc2)SC(=S)N1CCS(=O)(=O)O,inactive
18,C[C@@H]1CN([C@H](C)CO)C(=O)Cc2cc(NS(=O)(=O)c3ccc(Cl)cc3)ccc2O[C@@H]1CN(C)Cc1ccc(Oc2ccccc2)cc1,active
19,C[C@@H]1CN([C@@H](C)CO)C(=O)Cc2cc(NC(=O)Nc3ccc(C(F)(F)F)cc3)ccc2O[C@H]1CN(C)C(=O)NC1CCCCC1,inactive
20,Nc1ncnc2c1ncn2[C@H]1C[C@H](O)[C@@H](CO)O1,inactive
21,COc1ccc(S(=O)(=O)N(C)C[C@H]2Oc3ccc(NC(=O)C4CC4)cc3C(=O)N([C@@H](C)CO)C[C@H]2C)cc1,inactive

row,Compound,cytotoxicity call
1,C[C@@H]1CN([C@H](C)CO)C(=O)c2cc(C#Cc3ccncc3)cnc2O[C@H]1CN(C)S(=O)(=O)c1ccccc1F,inactive
2,C[C@H]1CN([C@@H](C)CO)C(=O)Cc2cc(NC(=O)c3ccncc3)ccc2O[C@@H]1CN(C)S(=O)(=O)c1ccc(F)cc1,inactive
3,COc1ccc(S(=O)(=O)N(C)C[C@@H]2OCCCC[C@@H](C)Oc3ccc(NS(=O)(=O)c4ccc(Cl)cc4)cc3C(=O)N([C@@H](C)CO)C[C@@H]2C)cc1,inactive
4,NC(=O)C1(N2CCCCC2)CCN(CCCC(=O)c2ccc(F)cc2)CC1,inactive
5,Cc1noc(C)c1S(=O)(=O)Nc1ccc2c(c1)C(=O)N([C@@H](C)CO)C[C@@H](C)[C@H](CN(C)S(C)(=O)=O)OCCCC[C@@H](C)O2,inactive
6,C[C@H]1CN([C@@H](C)CO)C(=O)c2cccc(NC(=O)Nc3ccc(C(F)(F)F)cc3)c2O[C@H]1CN(C)C(=O)NC1CCCCC1,inactive
7,C[C@H]1CN([C@@H](C)CO)C(=O)c2cc(NC(=O)Cc3ccccc3)ccc2O[C@@H]1CN(C)S(=O)(=O)c1cn(C)cn1,inactive
8,C[C@@H]1CN([C@H](C)CO)C(=O)c2cc(-c3ccc(C(=O)N(C)C)cc3)cnc2O[C@@H]1CN(C)C(=O)CN(C)C,inactive
9,C[C@@H]1CN([C@H](C)CO)C(=O)Cc2cc(NC(=O)NC3CCCCC3)ccc2O[C@@H]1CN(C)Cc1ccc(C(F)(F)F)cc1,inactive
10,COc1cc(OC)cc(C(=O)N(Cc2ccco2)Cc2cc3ccc(SC)cc3nc2-c2cccc(OC)c2)c1,inactive
11,C[C@@H]1COCCC(=O)N1,inactive
12,Cc1cc(Nc2cc(C)on2)nc([C@H]2CCN(C(=O)CN)C2)n1,inactive
13,CCO[C@@H]1OC(C(=O)N2CCN(Cc3ccccc3)CC2)=C[C@H](c2ccc(C(F)(F)F)cc2)[C@H]1CCCOC(=O)NCCCCCC(=O)NO,inactive
14,COc1ccc(NC(=O)N(C)C[C@H]2OCCCC[C@H](C)Oc3ccc(NC(=O)C4CCCCC4)cc3C(=O)N([C@H](C)CO)C[C@H]2C)cc1,inactive
15,Cc1nnc(N2CCC[C@]3(CN(C(=O)CO)CCO3)C2)o1,inactive
16,C[C@@H]1CN([C@H](C)CO)C(=O)Cc2cc(NC(=O)Nc3ccc(F)cc3)ccc2O[C@@H]1CN(C)C(=O)Nc1ccc(C(F)(F)F)cc1,inactive
17,C[C@@H]1CN([C@H](C)CO)C(=O)c2cccc(NC(=O)Nc3ccc(F)cc3)c2O[C@H]1CN(C)Cc1ccc(-c2ccccc2)cc1,active
18,C[C@@H]1CN([C@H](C)CO)C(=O)c2cc(NC(=O)Nc3ccccc3)ccc2O[C@@H](C)CCCCO[C@@H]1CN(C)Cc1ccc(Cl)c(Cl)c1,active
19,COc1ccc(CN(C)C[C@@H]2OCCCC[C@H](C)Oc3ccc(NC(=O)Nc4cccc5ccccc45)cc3C(=O)N([C@H](C)CO)C[C@H]2C)cc1,active
20,COc1ccc(NC(=O)Nc2ccc3c(c2)C(=O)N([C@H](C)CO)C[C@H](C)[C@H](CN(C)Cc2ccc(C(=O)Nc4ccccc4N)cc2)O3)cc1,inactive
21,C[C@H]1CCCCO[C@H](CN(C)CC2CCCCC2)[C@@H](C)CN([C@@H](C)CO)C(=O)c2cc(NC(=O)Nc3ccccc3)ccc2O1,inactive
